Experimental data: PubChem BioAssay (NCATS)
Records with an inconclusive call do not appear. Activity calls are given as the source filed them. Unless noted, the call rests on the fitted dose curve; in most records, active means well fitted curve in the direction sought with a large enough effect; inconclusive means small, poorly fitted or top-dose-only effect, or another doubt; inactive means no such curve, though single readings can be large; an effect the other way counts as inactive or inconclusive.

Columns and labels:
[1] = target: Lysosomal acid glucosylceramidase (Homo sapiens) (UniProt P04062); experiment: Glucocerebrosidase-p2 (AID 348; in the data active means potency below about 10 µM; further: potency means the concentration at half of the fitted maximal effect); details: purified GBA, blue fluorogenic substrate, 40 min
Sequence of Lysosomal acid glucosylceramidase (Homo sapiens) (P04062 whole entry, looked up): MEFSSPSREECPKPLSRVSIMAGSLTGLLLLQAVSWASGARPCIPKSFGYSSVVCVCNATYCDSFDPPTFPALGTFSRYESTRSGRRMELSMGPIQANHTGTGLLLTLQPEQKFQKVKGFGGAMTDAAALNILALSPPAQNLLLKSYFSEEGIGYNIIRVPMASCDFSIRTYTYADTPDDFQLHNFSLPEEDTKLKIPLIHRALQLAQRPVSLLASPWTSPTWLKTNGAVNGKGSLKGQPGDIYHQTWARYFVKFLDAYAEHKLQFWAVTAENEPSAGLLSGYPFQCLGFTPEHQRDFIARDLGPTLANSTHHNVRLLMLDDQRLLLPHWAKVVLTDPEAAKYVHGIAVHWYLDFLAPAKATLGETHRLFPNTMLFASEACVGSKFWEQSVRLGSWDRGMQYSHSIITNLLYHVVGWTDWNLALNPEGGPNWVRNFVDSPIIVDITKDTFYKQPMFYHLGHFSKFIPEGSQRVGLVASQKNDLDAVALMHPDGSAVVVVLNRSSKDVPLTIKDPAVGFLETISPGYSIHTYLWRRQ
Procedure, shortened: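 Compounds titrated from 0.6 nM upwards against 0.2 nM enzyme in pH 5.9 citric acid/KH2PO4, taurocholate, tween-20; blue fluorogenic substrate 80 uM, 40 min room temperature, stopped and read Ex 365/Em 440 for AC50.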

[2] = AP1 Signaling Pathway (AID 357; active means well fitted curve in either direction with a large enough effect, not every such curve was filed as active;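 further: ME-180 reporter cells stimulated with EGF at its EC50 level; on the % scale 0 is the no-effect control and ±100 the full control effect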); details: ME-180 AP-1-bla reporter, EGF-induced, beta-lactamase ratio, 5 h; at 7.69 µM (top of the series) unless noted
Procedure, shortened: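 A ratiometric CCF4 readout (405 nm excitation; 460 and 530 nm emission) quantified AP-1-driven beta-lactamase in ME-180 cells after 5 h with compound and EC50 EGF; AC50 values were derived for activators and inhibitors.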

[3] = target: Cytochrome P450 1A2 (Homo sapiens) (UniProt P05177); experiment: p450-cyp1a2 (AID 410; calls by dose curve; further: potency means the concentration at half of the fitted maximal effect); details: recombinant CYP1A2, luciferin-ME demethylation, luminescence; series mostly up to 57 µM
Sequence of Cytochrome P450 1A2 (Homo sapiens) (P05177 whole entry, looked up): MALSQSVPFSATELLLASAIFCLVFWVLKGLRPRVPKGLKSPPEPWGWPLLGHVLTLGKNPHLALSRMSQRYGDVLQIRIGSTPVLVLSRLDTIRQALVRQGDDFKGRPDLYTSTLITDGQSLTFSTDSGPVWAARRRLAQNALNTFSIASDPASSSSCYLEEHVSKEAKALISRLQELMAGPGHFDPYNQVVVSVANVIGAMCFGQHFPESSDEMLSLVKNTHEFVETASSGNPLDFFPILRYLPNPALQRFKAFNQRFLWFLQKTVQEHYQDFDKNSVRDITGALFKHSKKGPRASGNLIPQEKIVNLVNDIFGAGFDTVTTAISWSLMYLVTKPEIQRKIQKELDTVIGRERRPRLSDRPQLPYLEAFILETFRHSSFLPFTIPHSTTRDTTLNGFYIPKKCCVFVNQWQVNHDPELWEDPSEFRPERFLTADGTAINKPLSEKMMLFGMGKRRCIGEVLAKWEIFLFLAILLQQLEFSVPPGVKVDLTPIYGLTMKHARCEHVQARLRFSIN
Procedure, shortened: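 Luminescent readout of luciferin formed from Luciferin-ME by human CYP1A2; data normalized against complete inhibition by 57 uM furafylline. Enzyme 20nM, substrate 100uM at Km, 100mM KPO4 buffer, 60 min reaction at room temperature.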

[4] = NFAT Signaling Pathway (AID 444; active means well fitted curve in either direction with a large enough effect, not every such curve was filed as active;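 further: carbachol stimulus at about its EC50 of 1 µM final; on the % scale 0 is the no-effect control and ±100 the full control effect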); details: Jurkat NFAT-bla M1, carbachol, beta-lactamase ratio, 5 h; at 7.69 µM (top of the series) unless noted
Procedure, shortened: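 Read-out: CCF4 FRET ratio (460 nm/530 nm) after 1 h RT dye loading, used for %activity and AC50 from titration series. Cells: Jurkat NFAT-β-lactamase/M1 line, treated with compound plus 1 uM carbachol for 5 h, 37 °C.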

[5] = Stat Signaling Pathway (AID 446; active means well fitted curve in either direction with a large enough effect, not every such curve was filed as active;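 further: ME-180 cervical cancer cells given 40 pM IL-6 alongside compound; SIE-controlled beta-lactamase reporter measured as 460/530 nm FRET emission ratio; on the % scale 0 is the no-effect control and ±100 the full control effect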); details: ME-180 SIE beta-lactamase reporter, IL-6 stimulated, 5 h; at 7.69 µM (top of the series) unless noted
Procedure, shortened: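 Screening format detects activators and inhibitors alike: ME-180 SIE-bla cells stimulated at 40 pM IL-6 for 5 hrs with compound, then dual-emission beta-lactamase read at 405 nm excitation.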

[6] = target: Glucocorticoid receptor (Homo sapiens) (UniProt P04150); experiment: GR-GFP Redistribution (AID 450;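 active means compounds whose dose series gives a full or clear partial fitted curve of increased nuclear translocation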; further: potency means the concentration at half of the fitted maximal effect); details: U2OS GR-GFP nuclear translocation, laser cytometry, 2 h
Sequence of Glucocorticoid receptor (Homo sapiens) (P04150 whole entry, looked up, the tested form may be a part): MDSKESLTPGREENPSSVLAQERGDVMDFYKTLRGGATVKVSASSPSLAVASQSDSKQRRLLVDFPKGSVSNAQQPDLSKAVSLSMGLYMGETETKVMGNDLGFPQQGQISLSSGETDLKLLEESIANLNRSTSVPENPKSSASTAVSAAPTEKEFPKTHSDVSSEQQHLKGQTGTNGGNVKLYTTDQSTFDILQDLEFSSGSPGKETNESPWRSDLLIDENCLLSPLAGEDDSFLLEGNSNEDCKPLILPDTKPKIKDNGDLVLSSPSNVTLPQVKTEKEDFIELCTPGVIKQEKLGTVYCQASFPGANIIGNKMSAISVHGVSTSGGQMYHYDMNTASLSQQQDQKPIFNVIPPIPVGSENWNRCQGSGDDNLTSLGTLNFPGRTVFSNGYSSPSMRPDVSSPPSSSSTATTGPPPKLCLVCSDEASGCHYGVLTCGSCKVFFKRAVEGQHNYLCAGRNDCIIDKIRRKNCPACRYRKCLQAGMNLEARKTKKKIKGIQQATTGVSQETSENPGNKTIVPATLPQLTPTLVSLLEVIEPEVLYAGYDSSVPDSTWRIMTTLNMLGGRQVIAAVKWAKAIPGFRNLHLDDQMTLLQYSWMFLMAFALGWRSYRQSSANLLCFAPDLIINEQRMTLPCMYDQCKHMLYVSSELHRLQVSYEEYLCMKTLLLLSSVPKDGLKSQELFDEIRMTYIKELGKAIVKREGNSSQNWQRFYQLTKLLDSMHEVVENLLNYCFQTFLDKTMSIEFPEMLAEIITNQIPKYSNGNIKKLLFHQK

[7] = target: Glucocorticoid receptor (Homo sapiens) (UniProt P04150); experiment: GR-EFC Redistribution (AID 451; calls by dose curve; further: potency means the concentration at half of the fitted maximal effect); details: CHO-K1 GR-EFC translocation, beta-gal luminescence, 2 h
Procedure, shortened: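 Translocation of GR-ED fusion to nuclear EA restores b-gal, read by luminescence after 1 h room-temperature detection. Engineered CHO-K1 biosensor cells, 1,000/well, exposed 2 h at 37 C to titrations up to 46 uM final.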

[8] = target: Mitogen-activated protein kinase 10 (Mus musculus) (UniProt Q61831); experiment: JNK3 AlphaScreen Assay (AID 530; active means well fitted curve in either direction with a large enough effect, not every such curve was filed as active;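 further: kinase came from lysate of stimulated human HepG2 cells; signal reports phosphorylation of biotinylated GST-cJun 1-79 at Ser73 with 10 µM ATP; on the % scale 0 is the no-effect control and ±100 the full control effect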); details: JNK3 lysate, c-Jun phosphorylation; series mostly up to 57.1 µM
Procedure, shortened: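 Compound titrations were preincubated 15 minutes at room temperature with substrate, antibody and pre-activated JNK3-containing HepG2 lysate. Reactions were started with 10 uM ATP and stopped with EDTA-containing bead buffer for AlphaScreen detection.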

[9] = qHTS Assay for Lipid Storage Modulators (AID 1519; calls by dose curve); details: Drosophila S3 cells, BODIPY lipid droplet/cell ratio, laser cytometry, cells loaded with oleic acid; for activity change, negative = inhibition: at 57.5 µM (top of the series)
Procedure, shortened: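 Cells seeded at 5,000 per well were treated with compounds over a concentration series and loaded with oleic acid (400 uM, as added). Lipid droplet fluorescence (488 nm excitation, 500-530 nm channel) was read by laser-scanning cytometry and normalized to 20 uM Triacsin C.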

[10] = target: Dual specificity protein kinase CLK4 (Homo sapiens) (UniProt Q9HAZ1); experiment: qHTS Assay for Inhibitors of CDC-like Kinase 4 (ADP-FP Assay) (AID 1795); details: Transcreener ADP fluorescence polarization; series mostly up to 50 µM;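 further: recombinant human CLK4 phosphorylating RS repeat peptide at 1 µM ATP; on the % scale 0 is the no-effect control and ±100 the full control effect; nearly all actives have a fitted effect of over 60% in size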
Sequence of Dual specificity protein kinase CLK4 (Homo sapiens) (Q9HAZ1 whole entry, looked up): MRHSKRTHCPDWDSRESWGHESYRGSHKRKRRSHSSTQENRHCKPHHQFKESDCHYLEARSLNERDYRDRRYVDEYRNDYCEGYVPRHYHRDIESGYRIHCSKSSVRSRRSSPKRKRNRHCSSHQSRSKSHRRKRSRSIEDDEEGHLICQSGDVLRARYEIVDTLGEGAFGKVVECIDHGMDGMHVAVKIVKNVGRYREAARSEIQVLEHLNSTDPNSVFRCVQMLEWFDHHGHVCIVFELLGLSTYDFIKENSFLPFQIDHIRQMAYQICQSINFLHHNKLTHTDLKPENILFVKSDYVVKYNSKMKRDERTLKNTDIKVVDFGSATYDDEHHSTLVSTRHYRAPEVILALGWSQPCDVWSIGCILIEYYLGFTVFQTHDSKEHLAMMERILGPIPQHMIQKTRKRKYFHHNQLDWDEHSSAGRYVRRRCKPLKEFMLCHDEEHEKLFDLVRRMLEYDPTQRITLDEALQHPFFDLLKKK
Procedure, shortened: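 Kinase activity was followed as ADP output, converted from fluorescence polarization with a calibration curve. Reactions ran one hour at low ATP (1 uM) with RS peptide substrate.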

[11] = Primary qHTS for small molecule stabilizers of the endoplasmic reticulum resident proteome: Secreted ER Calcium Modulated Protein (SERCaMP) assay (AID 1508630); details: SH-SY5Y GLuc-SERCaMP (Gaussia luciferase released on ER calcium loss) secretion, thapsigargin, luminescence; series mostly up to 38.4 µM; further: on the % scale 0 is the no-effect control and ±100 the full control effect
Procedure, shortened: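 GLuc-SERCaMP-expressing SH-SY5Y cells, pretreated 16 h with compound, are challenged with thapsigargin to empty ER calcium stores; after 4 h, coelenterazine is added directly to the medium and luminescence is imaged.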

[12] = target: Cytochrome P450 3A4 (Homo sapiens) (UniProt P08684); experiment: qHTS Assay for Inhibitors and Substrates of Cytochrome P450 3A4 (AID 884); details: recombinant CYP3A4, Luciferin-PPXE luminescence; series mostly up to 57.1 µM; further: potency means the concentration at half of the fitted maximal effect; nearly all actives have a fitted effect of over 50% in size
Sequence of Cytochrome P450 3A4 (Homo sapiens) (P08684 whole entry, looked up): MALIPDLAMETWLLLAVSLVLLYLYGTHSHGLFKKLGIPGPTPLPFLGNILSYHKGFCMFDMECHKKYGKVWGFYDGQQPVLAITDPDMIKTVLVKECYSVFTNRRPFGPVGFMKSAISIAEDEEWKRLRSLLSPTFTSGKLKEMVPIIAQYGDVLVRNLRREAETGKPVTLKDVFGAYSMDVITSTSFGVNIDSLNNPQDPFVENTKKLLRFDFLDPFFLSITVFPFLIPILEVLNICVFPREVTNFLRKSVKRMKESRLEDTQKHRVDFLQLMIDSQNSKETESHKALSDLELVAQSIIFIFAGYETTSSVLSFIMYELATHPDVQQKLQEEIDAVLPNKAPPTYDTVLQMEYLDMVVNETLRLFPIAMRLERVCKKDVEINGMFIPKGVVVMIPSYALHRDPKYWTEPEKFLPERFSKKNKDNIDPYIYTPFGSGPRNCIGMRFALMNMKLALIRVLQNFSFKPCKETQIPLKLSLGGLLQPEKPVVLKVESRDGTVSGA
Procedure, shortened: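 20 nM human CYP3A4 with 25 uM Luciferin-PPXE (at KM) in 200 mM KPO4, preincubated 10 min with compound; NADPH regeneration started a 60 min RT reaction. Luciferin detected by luminescence, normalized to 57 uM ketoconazole as full inhibition.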

[13] = target: Cytochrome P450 3A4 (Homo sapiens) (UniProt P08684); experiment: qHTS Assay for Activators of Cytochrome P450 3A4 (AID 885); details: recombinant CYP3A4, Luciferin-PPXE luminescence, 60 min; series mostly up to 57.1 µM; further: nearly all actives have a fitted effect of over 65% in size
Procedure, shortened: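 Steps: enzyme/substrate mix dispensed; compound added, 10 min RT; NADPH regeneration solution added, 60 min RT; luciferin detection buffer stops reaction; 20 min later luminescence measured.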

[14] = target: Ubiquitin carboxyl-terminal hydrolase 1 (Homo sapiens) (UniProt O94782); experiment: Inhibitors of USP1/UAF1: Pilot qHTS (AID 504865); details: purified USP1/UAF1, Ub-rhodamine cleavage fluorescence; series mostly up to 54.9 µM;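 further: rhodamine fluorescence freed from ubiquitin-rhodamine substrate followed over time; top concentration of the series differs between compounds; on the % scale 0 is the no-effect control and ±100 the full control effect; nearly all actives have a fitted effect of over 35% in size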
Sequence of Ubiquitin carboxyl-terminal hydrolase 1 (Homo sapiens) (O94782 whole entry, looked up): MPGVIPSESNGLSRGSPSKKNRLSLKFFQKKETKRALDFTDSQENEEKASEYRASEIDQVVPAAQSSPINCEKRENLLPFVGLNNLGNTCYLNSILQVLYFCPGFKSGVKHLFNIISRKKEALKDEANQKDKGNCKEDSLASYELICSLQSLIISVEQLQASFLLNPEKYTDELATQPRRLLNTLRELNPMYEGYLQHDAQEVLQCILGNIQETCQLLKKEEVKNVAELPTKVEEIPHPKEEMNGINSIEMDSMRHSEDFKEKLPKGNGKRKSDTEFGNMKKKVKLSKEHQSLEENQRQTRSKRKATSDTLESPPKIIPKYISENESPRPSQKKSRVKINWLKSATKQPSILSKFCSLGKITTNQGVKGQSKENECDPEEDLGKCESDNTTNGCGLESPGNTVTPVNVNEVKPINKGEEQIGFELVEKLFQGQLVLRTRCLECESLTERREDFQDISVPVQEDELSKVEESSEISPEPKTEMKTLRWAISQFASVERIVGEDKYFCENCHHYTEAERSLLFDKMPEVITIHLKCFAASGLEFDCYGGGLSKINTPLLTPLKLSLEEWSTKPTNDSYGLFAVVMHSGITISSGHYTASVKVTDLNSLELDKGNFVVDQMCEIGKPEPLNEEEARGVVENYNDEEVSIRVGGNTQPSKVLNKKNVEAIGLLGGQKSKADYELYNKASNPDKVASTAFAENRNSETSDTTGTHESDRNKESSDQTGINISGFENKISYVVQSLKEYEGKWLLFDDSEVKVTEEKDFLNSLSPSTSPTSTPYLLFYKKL
Procedure, shortened: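 Enzyme-free wells gave the negative control, while test wells held 1nM USP1/UAF1 preincubated with compound for 15 min at room temperature. Ub-Rho at 150nM final started the reaction, and fluorescence at 480/540 nm was recorded kinetically.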

[15] = target: 3',5'-cyclic-AMP phosphodiesterase 4B (Homo sapiens) (UniProt Q07343); experiment: qHTS Assay for Inhibitors of PDE-IV (AID 607; active means well fitted activation curve with a large enough effect in the main read-out, with a control signal flat, not every such curve was filed as active; further: % of control where 0% means no effect); details: HEK293 ACTOne CNG channel cells, membrane potential fluorescence; series mostly up to 22.9 µM
Sequence of 3',5'-cyclic-AMP phosphodiesterase 4B (Homo sapiens) (Q07343 whole entry, looked up): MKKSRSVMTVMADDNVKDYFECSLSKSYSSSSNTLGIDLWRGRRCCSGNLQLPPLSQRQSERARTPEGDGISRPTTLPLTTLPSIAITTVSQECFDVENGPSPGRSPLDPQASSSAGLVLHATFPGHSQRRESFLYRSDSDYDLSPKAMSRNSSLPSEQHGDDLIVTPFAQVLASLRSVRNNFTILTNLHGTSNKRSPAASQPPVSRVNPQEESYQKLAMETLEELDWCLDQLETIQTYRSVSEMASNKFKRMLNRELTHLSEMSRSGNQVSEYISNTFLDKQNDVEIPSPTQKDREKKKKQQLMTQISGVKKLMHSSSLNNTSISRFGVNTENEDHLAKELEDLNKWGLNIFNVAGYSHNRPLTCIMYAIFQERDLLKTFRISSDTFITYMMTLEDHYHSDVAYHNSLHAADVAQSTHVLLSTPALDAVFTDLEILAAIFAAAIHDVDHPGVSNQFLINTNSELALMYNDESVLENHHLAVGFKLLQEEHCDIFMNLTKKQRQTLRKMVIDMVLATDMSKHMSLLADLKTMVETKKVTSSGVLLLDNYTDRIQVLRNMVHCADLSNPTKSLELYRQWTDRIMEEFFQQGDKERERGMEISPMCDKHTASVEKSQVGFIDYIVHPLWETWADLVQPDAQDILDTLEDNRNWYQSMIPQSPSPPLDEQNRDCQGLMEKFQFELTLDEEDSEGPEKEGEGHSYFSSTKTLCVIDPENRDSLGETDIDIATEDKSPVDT
Procedure, shortened: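 The readout is membrane depolarisation from a cAMP-sensing CNG channel, detected with a potential dye at ex 535/em 590. Cells were HEK293-derived (endogenous PDE-IV) at 1000 cells/well, titrated up to 22.9 uM final.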

[16] = qHTS Assay for Identification of Small Molecule Agonists for Hypoxia Response Element Signaling Pathway (AID 914; active means well fitted activation curve with a large enough effect in the signal ratio, with a control signal flat, not every such curve was filed as active; the % refers to the signal ratio; further: potency means the concentration at half of the fitted maximal effect; on activation: % of control where 0% means no effect); details: ME-180 (cervical carcinoma) HRE-bla reporter, beta-lactamase ratio, CoCl2, 17 h; activation: stronger effect = higher value
Procedure, shortened: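 HRE-bla ME-180 cells, overnight plating in Opti-MEM with 0.5% dialyzed FBS; cpd titration + EC50 CoCl2, 17 h, 37 degrees Celsius; CCF4 2.5 h RT; 460/530 nm ratio; AC50.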

[17] = target: Cytochrome P450 2C9 (Homo sapiens) (UniProt P11712); experiment: qHTS Assay for Inhibitors and Substrates of Cytochrome P450 2C9 (AID 883); details: recombinant CYP2C9, luciferin-H luminescence, 60 min; series mostly up to 57.1 µM; further: potency means the concentration at half of the fitted maximal effect; nearly all actives have a fitted effect of over 60% in size
Sequence of Cytochrome P450 2C9 (Homo sapiens) (P11712 whole entry, looked up): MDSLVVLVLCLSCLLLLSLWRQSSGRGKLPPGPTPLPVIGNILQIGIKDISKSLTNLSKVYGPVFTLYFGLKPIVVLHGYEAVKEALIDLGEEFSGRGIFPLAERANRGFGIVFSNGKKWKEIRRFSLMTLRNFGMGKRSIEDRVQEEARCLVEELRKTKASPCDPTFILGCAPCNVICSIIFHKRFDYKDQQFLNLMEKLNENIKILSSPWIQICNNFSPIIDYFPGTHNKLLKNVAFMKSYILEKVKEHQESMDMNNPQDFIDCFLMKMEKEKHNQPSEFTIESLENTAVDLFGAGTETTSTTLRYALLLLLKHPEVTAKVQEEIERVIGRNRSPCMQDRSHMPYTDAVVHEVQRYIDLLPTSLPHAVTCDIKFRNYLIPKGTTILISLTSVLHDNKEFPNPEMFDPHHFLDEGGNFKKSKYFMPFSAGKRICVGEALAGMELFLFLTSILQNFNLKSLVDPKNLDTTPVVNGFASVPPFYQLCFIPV
Procedure, shortened: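 Turnover of Luciferin-H (100uM, KM) by 10nM human CYP2C9 was measured over 60 min at 37C with NADPH regeneration; inhibitors and some substrates reduce luminescence. Data normalized to sulphaphenazole 57uM.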

[18] = measured here: cell count channel max response
[19] = measured here: lipid channel max response

O=c1cnc2cnc(Nc3ccccc3)nc2n1Cc1ccc(F)cc1
inactive: Potency [1] > 11.4 µM | activity change, negative = inhibition [2] -17.4% | activity change, negative = inhibition [4] 3.72% | activity, negative = inhibition [5] -3.92% | Potency [6] > 9.22 µM | Potency [7] > 46 µM | outcome [8] | activity change, negative = inhibition [9] 6.15% | Potency [10] | Potency [11]
9.12%: max response [9, 18]
14.4%: max response [9, 19]
active: Potency [3] 1 µM

c1csc(CNc2ccnc(-c3ccoc3)n2)c1
21.1%: max response [9, 18]
20.9%: max response [9, 19]
inactive: Potency [1] > 11.4 µM | activity change, negative = inhibition [2] 8.64% | activity change, negative = inhibition [4] -0.203% | activity, negative = inhibition [5] 10.3% | Potency [6] > 46 µM | Potency [7] > 46 µM | outcome [8] | Potency [13] | activity change, negative = inhibition [9] 5% | Potency [10] | Potency [14] | Potency [11]
active: Potency [3] 1 µM | Potency [12] 7.94 µM

COCCn1c(=O)c(-c2ccccc2)nc2cnc(OC)nc21
active: Potency [3] 1 µM
inactive: Potency [1] > 11.4 µM | activity change, negative = inhibition [2] -2.69% | activity change, negative = inhibition [4] -14.5% | activity, negative = inhibition [5] -12.2% | Potency [6] > 9.22 µM | Potency [7] > 46 µM | outcome [8] | Potency [15] | Potency [13] | activation [16] -14.2% | activity change, negative = inhibition [9] 5.61% | Potency [10] | Potency [14] | Potency [11]
16.8%: max response [9, 18]
21.9%: max response [9, 19]

COCCNc1cc(-c2c(C)noc2C)ncn1
22.2%: max response [9, 19]
13%: max response [9, 18]
active: Potency [3] 10 µM
inactive: Potency [1] > 11.4 µM | activity change, negative = inhibition [2] -3.45% | activity, negative = inhibition [5] 0.472% | Potency [6] > 46 µM | Potency [7] > 46 µM | outcome [8] | Potency [15] | activity change, negative = inhibition [9] 8.14% | Potency [10] | Potency [14] | Potency [11]

O=c1c(-c2cc(F)cc(F)c2)nc2cnc(N3CCNCC3)nc2n1C1CC1
inactive: Potency [1] > 11.4 µM | Potency [6] > 9.22 µM | Potency [7] > 46 µM | Potency [15] | Potency [13] | activity change, negative = inhibition [9] 2.24% | Potency [10] | Potency [14] | Potency [11]
4.55%: max response [9, 19]
4.49%: max response [9, 18]
active: Potency [3] 3.16 µM | Potency [17] 0.158 µM | Potency [16] 2.51 µM

CCNc1ncc2nc(C)c(=O)n(Cc3cccs3)c2n1
-5.88%: max response [9, 19]
-9.24%: max response [9, 18]
active: Potency [3] 2 µM
inactive: Potency [1] > 11.4 µM | activity change, negative = inhibition [2] 19% | activity change, negative = inhibition [4] -12.9% | activity, negative = inhibition [5] -7.43% | Potency [6] > 9.22 µM | Potency [7] > 46 µM | outcome [8] | Potency [13] | activity change, negative = inhibition [9] 6.19% | Potency [10] | Potency [14] | Potency [11]
